# Measurements as given in PubChem BioAssay AID651640 (Broad Institute, 2012).
# Among all 350,000 compounds or so, about 6,000 (1.7%) were called active. Another 5% or so got no clear call; they are omitted. No stated cut-off is given here; in the data, active means CPE inhibition above about 20% (passing the limit was not always enough); inconclusive means no clear call, values can overlap the other calls; tested in BHK-21 cells. For the sample, actives were picked, then their nearest neighbours and some compounds at random.
# Test: protection of cells from dengue 2 killing – plate reader, single concentration, primary screen (AID 651640);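 further: 0% = median of neutral control wells and 100% = median of positive control wells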
# Settings: DENV2-infected cells, cytopathic effect rescue, at 9.99 µM, hits give high values
row,Compound,CPE inhibition
1,CCCNC(=O)Nc1ccc2c(c1)C(=O)N(C)C[C@@H](OC)[C@H](C)CN(CCC)[C@@H](C)CO2,3.79% (inactive)
2,COc1ccccc1NC(=O)N[C@H]1C=C[C@@H](CC(=O)N[C@@H](C)c2ccccc2)O[C@@H]1CO,20.2% (active)
3,C[C@@H]1CCCCO[C@H](CN(C)C(=O)NC2CCCCC2)[C@H](C)CN([C@@H](C)CO)C(=O)c2cc(NC(=O)C3CCCCC3)ccc2O1,-2.82% (inactive)
4,CN1C(=O)c2cc(NC(=O)C3CCOCC3)ccc2OC[C@@H]2O[C@@H](CC(=O)NCC3CC3)CC[C@@H]21,-9.75% (inactive)
5,CC(C)NC(=O)Nc1ccc2c(c1)C(=O)N([C@H](C)CO)C[C@@H](C)[C@@H](CN(C)C(=O)c1ccncc1)OCCCC[C@H](C)O2,-1.8% (inactive)
6,O=C(NCc1ccccc1)C1CNCC(C(=O)NCc2ccccc2)C1 (stereo unspecified),-5.52% (inactive)
7,O=C(C[C@H]1CC[C@H]2[C@@H](COC[C@@H](O)CN2Cc2nccs2)O1)NCc1ccccc1Cl,-3.47% (inactive)
8,COc1ccc(CC(=O)Nc2nc(-c3ccc(F)c(F)c3)cs2)cc1OC,-4.33% (inactive)
9,C/C=C/c1cccc(-c2nc(C(=O)NCCN3CCCCC3)cc3c2[C@@H](CCO)N([S@](=O)C(C)(C)C)C3)c1,8.26% (inactive)
10,O=C(COc1ccc2c3c(c(=O)oc2c1)CCCC3)NCC(O)c1ccccc1 (stereo unspecified),3.96% (inactive)
11,NC1=NC[C@@H](Cc2ccc(O)cc2)N1CC1CCCCC1,2.56% (inactive)
12,C[C@@H]1CN([C@H](C)CO)S(=O)(=O)c2ccc(-c3ccncc3)cc2O[C@@H]1CN(C)C(=O)CN(C)C,-2.24% (inactive)
13,Cc1cccc(C(=O)O)c1[N+](=O)[O-],29.4% (active)
14,O=C(Cc1ccccc1)N1C[C@@H]2[C@H](c3ccccc31)[C@@H](CO)N2C(=O)C1CC1,-0.201% (inactive)
15,COc1ccc(NC(=O)N[C@@H]2CC[C@H](CCn3cc(-c4ccc(OC)cc4)nn3)O[C@@H]2CO)cc1,3.46% (inactive)
16,CCC(=O)N1CCCCN2[C@H](C1)[C@@H](c1ccc(/C=C/c3ccccc3)cc1)[C@@H]2CO,-4.84% (inactive)
17,CCc1cnc(N2[C@H](C#N)[C@H](c3ccc(C4=CCCC4)cc3)[C@@H]2CO)s1,42.6% (active)
18,CCCC#Cc1ccc([C@@H]2[C@@H](C#N)N(C(=O)C3CCCC3)[C@@H]2CO)cc1,-5.75% (inactive)
19,CCCC(=O)N1CC2(C1)CN(C(=O)COC)[C@@H](CO)c1c2c2ccc(OC)cc2n1C,10.6% (inactive)
20,Cc1noc(C)c1NC(=O)N(C)C[C@H]1OCCCC[C@@H](C)Oc2ccc(NC(=O)NC(C)C)cc2C(=O)N([C@@H](C)CO)C[C@H]1C,18% (inactive)
21,CC(C)(C)OC(=O)C[C@@H]1C/C=C\C[C@H](CC(=O)N[C@@H](CO)Cc2ccccc2)C(=O)N[C@H](Cc2ccccc2)COC1=O,21.2% (active)
22,COc1ccc2cc(-c3[nH]ncc3CNCCn3nc(C)cc3C)ccc2c1,22.2% (active)
23,Cc1ccc(S(=O)(=O)CCC(=O)OCC(=O)NCCc2ccc(S(N)(=O)=O)cc2)cc1,2.48% (inactive)
24,COc1ccc(C#Cc2cnc3c(c2)C(=O)N([C@H](C)CO)C[C@@H](C)[C@@H](CN(C)C(=O)CN(C)C)O3)cc1,33.2% (active)
25,CC(=O)N1CC2(C1)[C@H](c1ccccc1)[C@@H](CO)N2C(=O)Cc1ccccc1,4.56% (inactive)
26,N#C[C@H]1N[C@H](CO)[C@H]1c1ccc(-c2cccc(F)c2)cc1,3.16% (inactive)

row,Compound,CPE inhibition
1,CCc1nc2c(OCc3cccc(OC)c3)cccn2c1N(C)C(=O)C(C)C,3.81% (inactive)
2,CCC(=O)N(C)C[C@@H]1Oc2cc(C#C[C@H](C)O)ccc2S(=O)(=O)N([C@H](C)CO)C[C@@H]1C,8.89% (inactive)
3,COc1ccc(N(C(=O)c2cccnc2)S(=O)(=O)c2ccc(OC)c(OC)c2)cc1,29.9% (active)
4,COc1ccc(S(=O)(=O)N2C[C@H]3CON(C)[C@H]3C[C@H]2c2cccc(Br)c2)cc1,-6.66% (inactive)
5,Cc1ccccc1-c1ccc2c(c1)O[C@@H](CN(C)Cc1ccncc1)[C@@H](C)CN([C@H](C)CO)S2(=O)=O,7.62% (inactive)
6,CCc1cccc(NC(=O)O[C@H]2[C@H](OC(=O)Nc3ccccc3-c3ccccc3)[C@H](OC(=O)Nc3ccccc3-c3ccccc3)[C@@H](OC)O[C@@H]2CO)c1,1.23% (inactive)
7,OC[C@@H]1[C@H](c2ccc(C3=CCCC3)cc2)[C@H]2CN(Cc3ccncc3)CCCCN12,41% (active)
8,Cc1cc(C)n2c(NCc3ccccc3)c(CC(C)C)nc2n1,-7.45% (inactive)
9,COC(=O)[C@@]1(CCS(=O)(=O)c2ccccc2)N=C(c2ccc(OCCCO)cc2)O[C@H]1c1ccccc1N=[N+]=[N-],-1.34% (inactive)
10,O=C(C[C@H]1C=C[C@@H](NC(=O)Nc2cc(F)ccc2F)[C@@H](CO)O1)NCc1ccc2c(c1)OCO2,3.1% (inactive)
11,CO[C@H]1O[C@H](CO)[C@@H](OC(=O)Nc2ccc(C(F)(F)F)cc2)[C@H](OC(=O)Nc2ccc3c(c2)OCO3)[C@H]1OC(=O)Nc1ccc2c(c1)OCO2,3.41% (inactive)
12,O=S(=O)(c1ccccc1F)N1[C@@H]2CNC[C@H]1C2c1ccc(-c2cncnc2)cc1 (stereo partly specified),-1.33% (inactive)
13,COc1ccc(OC)c(Cc2nnc(CCC(=O)NC3CCCC3)o2)c1,-7.33% (inactive)
14,COc1ccc([Si](C)(C)[C@@H]2[C@@H](CCO)O[C@]3(C(=O)N(Cc4cccc(N5CCCCC5=O)c4)c4ccccc43)[C@H]2C)cc1,3.86% (inactive)
15,CO[C@H]1CN(C)C(=O)c2ccc(NS(C)(=O)=O)cc2OC[C@H](C)N(C(=O)C2CCC2)C[C@H]1C,-2.45% (inactive)
16,O=C(Cc1ccccn1)N[C@H]1CC[C@@H](CC(=O)N2CCCCC2)O[C@@H]1CO,-2.26% (inactive)
17,C[C@@H]1CCCCO[C@@H](CN(C)S(=O)(=O)c2cn(C)cn2)[C@H](C)CN([C@H](C)CO)C(=O)c2cc(NC(=O)NC3CCCCC3)ccc2O1,5.41% (inactive)
18,Cc1cccc(C(=O)NC2CCN(CC(=O)Nc3cccc(Cl)c3)CC2)c1,39% (active)
19,Cc1noc(C)c1S(=O)(=O)N(C)C[C@@H]1OCCCC[C@H](C)Oc2ccc(NC(=O)NC(C)C)cc2C(=O)N([C@H](C)CO)C[C@@H]1C,51.8% (active)
20,CO[C@H]1CN(C)C(=O)c2cc(NS(C)(=O)=O)ccc2OC[C@H](C)N(C(=O)C2CCCC2)C[C@H]1C,-6.55% (inactive)
21,CCOc1ccc(C(=O)Nc2ccc(CN3CCOCC3)cc2)cc1Cl,29.8% (active)
22,CCOc1ccccc1Nc1ccc2nonc2c1[N+](=O)[O-],22.7% (active)
23,Cc1ccc(CC2(C)C(=O)Nc3ccc(OC(F)(F)F)cc32)cc1 (stereo unspecified),6.39% (inactive)
24,C=C[C@H](OC)[C@@H](O)c1ccc(OC)c(O)c1,-1.37% (inactive)
25,Cc1cccc(C)c1NC(=O)CNC(=O)c1ccc(N2CCOCC2)c([N+](=O)[O-])c1,-8.12% (inactive)
